Where “and” joins values, the source holds several entries; their conditions need not be identical. Identical values can stand only once. Compounds without any hit were thinned out: in the full panel of roughly 83,000, 20% have a hit.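 Interpretation: 100, growth as untreated; towards 0, rising growth inhibition; 0, no net growth; 0 to -100, cell death. Compounds scoring below 10 were considered active.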 Calls of active or inactive are those of the source.

The test deals with MCF7 breast. The test is described as follows: NCI-60 one-dose screen, 48 h (100 = growth as untreated, 0 = no growth, -100 = all killed). To be noted: 10 µM unless noted. Here is the method:
Growth inhibition of the MCF7 human tumor cell line is measured as a screen for anti-cancer activity. Cells are grown in 96 well plates and exposed to the test compound for 48 hours. Compounds are tested at a single concentration, which is 10^-5 M for most compounds. The reported endpoint is percent growth (GI% or GIPRCNT), where numbers from 0 - 100% represent growth inhibition, and numbers from -100% - 0 represent cell death. For example, a value of 40 represents 60% growth inhibition. A value of 0 means no net growth occurred over the course of the experiment. A value of -40 indicates 40% of cells at the beginning of the experiment died by the end of the experiment. A value of -100 means all cells are dead at the end of the experiment.
NCI-60 Human Tumor Cell Lines Screen was performed using the standard one-dose NCI protocol, which is described in more detail at https://dtp.cancer.gov/discovery_development/nci-60/default.htm.
Compounds with GIPRCNT values below 10 were considered active. Activity score was based on GIPRCNT using the following formula: […]
Score is 0 for GIPRCNT values of 100 or above, 50 for GIPRCNT values of 0, and 100 for GIPRCNT values of -100.
With `O=C(CCc1ccccc1)On1c(-c2ccccc2)nc2ccccc2c1=S`, the growth is -34.4% [100 µM] (active) and -60.1% [100 µM] (active).
The result for `Cl.Fc1c[c-]c(-c2ccccn2)c(F)c1.[Pt].c1ccc([PH+](CC[PH+](c2ccccc2)c2ccccc2)c2ccccc2)cc1` reads -74.7% (active).
The value for `COC1(OC)C2(Cl)C=C(c3ccccc3)C1(Cl)C(Cl)=C2Cl` (stereo not given) was 99.2% (inactive); that for `O=[N+]([O-])c1ccc(O)c2ncccc12` was 35.2% (inactive).
As to `COc1cc(/C=C/c2cc(/C=C/c3ccc(O)c(OC)c3)n(-c3ccccc3)n2)ccc1O`, the growth is -5.71% (active).
The result for `CN(C)CCNc1ccc(NCC[N+](C)(C)Cc2ccc([N+](=O)[O-])cc2)c2c1C(=O)c1ccccc1C2=O` reads 6.38% [25 µM] (active) and -100% [25 µM] (active); that for `Clc1ccccc1Nc1ccc2nnc(-c3ccncc3)n2n1`, 95.9% (inactive); that for `C=C1C(=O)OC2/C=C(/C)C3(O)OC(C)(CC(OC(=O)C(C)C)C12)CC3OC(C)=O` (stereo not given), -83.4% [100 µM] (active).
The result for `Cc1nc2cc(Nc3nc(Nc4ccc(F)cc4)nc(-c4cccs4)n3)ccc2n1Cc1ccccc1` reads 32.9% (inactive); that for `O=C1/C(=C/c2ccccc2F)CNC/C1=C\c1ccccc1F`, -47% (active).
Turning to `Nc1nc(Nc2cc(F)c(Cl)c(F)c2)cc(=O)[nH]1`, the growth is 65.9% [100 µM] (inactive) and -23.3% [100 µM] (active).
For the compound `CCN(CC)c1ccc2c(c1)OS(=O)(=O)N=C2`, the growth is 94.7% (inactive).
The value for `Cc1c(C)n(CC(O)CNC2CCCCC2C)c2ccccc12` (stereo not given) was -23.4% (active); that for `CCOc1cc2c(cc1O)/C(=N\N)C[C@@H]1[C@@H]2CC[C@]2(C)[C@@H](O)CC[C@@H]12` was 20.2% [100 µM] (inactive) and -66.9% [100 µM] (active).
The value for `O=C1CN2CCC1C/C2=C\c1ccnc2c(Cl)cccc12` (stereo not given) was 45.7% (inactive).
In the case of `CN1CCC(OC2c3ccccc3CCc3ccccc32)CC1`, the growth is 90.5% (inactive).
The value for `CCCCCCCCCCCCCC1=C(O)C(=O)C(CC2=C(O)C(=O)C(CCCCCCCCCCCCC)=C(O)C2=O)=C(O)C1=O` was 2.9% [100 µM] (active) and -79.8% [100 µM] (active).
The result for `O=S(=O)(Nc1ccccc1Cl)c1ccc(-c2cnc(C3CC3)o2)cc1` reads 15.7% (inactive); that for `CN(C)c1ccc(/C=C(\C#N)c2cc3ccccc3n2C)cc1`, 15.1% (inactive); that for `COc1cc(C2C3=C(COC3=O)N(CCO)c3cc4c(cc32)OCO4)cc(OC)c1O` (stereo not given), 19.6% (inactive).
For `O=C1Nc2ccc(Cl)cc2/C1=N/N=C(c1ccccc1)c1ccccc1`, the growth was 100% (inactive).
For the compound `COc1cc(NC(=O)COc2ccccc2)c(C(N)=O)cc1OC`, the growth is 17.1% (inactive).
In the case of `Cn1c2c(cc(S(=O)(=O)c3ccccc3)c1=O)CCc1c-2cnn1-c1ccccc1Cl`, the growth is 96.2% (inactive).
Turning to `CN1CCN(C(=O)OCCOCCOC(=O)N2CCN(C)CC2)CC1`, the growth is 102% (inactive).
In the case of `CCCCc1ccc(C(O)(CCN2CC3CCC(CC3)C2)c2ccccc2)cc1` (stereo not given), the growth is 95.7% (inactive).
The value for `CCN(c1ccc(C(=O)N2CCN(c3ccccc3)CC2)cc1)S(C)(=O)=O` was 95.9% (inactive); that for `COc1cccc(C2C3=C(COC3=O)N(CCO)c3cc4c(cc32)OCO4)c1` (stereo not given) was 14.6% (inactive); that for `Cn1c2c(cc(S(=O)(=O)c3ccccc3)c1=O)CCc1c-2cnn1-c1cccc(Cl)c1` was 90.4% (inactive).
The value for `Nc1nc2c(s1)CCc1c-2c(Br)n(Cc2ccccc2)c1Br` was 78.4% (inactive).
The value for `Nc1cc2[nH]c(=O)c3ccccc3c2cc1Br` was 24.5% (inactive); that for `O=C1c2[nH]cc(CN[C@@H]3CCCN3)c2C(=O)c2c1c(O)c1ccccc1c2O` was -96.5% (active); that for `Oc1ccc(/C=C/c2cc(O)cc3c2C(c2cc(O)cc(O)c2)C(c2ccc(O)c(O)c2)O3)cc1` (stereo not given) was -7.74% [100 µM] (active) and -48.3% [100 µM] (active).
In the case of `O=C1c2ccccc2C(=O)c2c(Nc3ccc(CCO)cc3)ccc(O)c21`, the growth was 33.7% (inactive).
The value for `COc1cc(OCc2cccc(-c3ccc(C(O)c4nccs4)cc3)c2C)cc(OC)c1C=O` (stereo not given) was 7.09% (active).
In the case of `Cc1ccc(NS(=O)(=O)c2ccc(-c3cnc(C4CC4)o3)cc2)cc1`, the growth was 15.6% (inactive).
The result for `CC(=O)O[C@@H]1C[C@@]2(C)[C@@H]3CC=C4[C@@H](C[C@H](O)C(=O)C4(C)C)[C@]3(C)C(=O)C[C@]2(C)[C@H]1[C@@](C)(O)C(=O)/C=C/C(C)(C)OC(C)=O` reads -52.5% [100 µM] (active) and -100% [100 µM] (active).
The value for `O=c1oc2ccccc2cc1-c1csc(N/N=C/c2cc3ccccc3nc2Cl)n1` was 90.7% (inactive); that for `C(=C\c1ccccc1)/CN1CCN(C(c2ccccc2)c2ccccc2)CC1` was 92.4% (inactive); that for `COc1ccc(CC2c3cc(OC)c(OC)c(OC)c3CC[N+]2(C)C)cc1Oc1ccc(CC2c3cc4c(c(OC)c3CCN2C)OCO4)cc1` (stereo not given) was 69.2% [100 µM] (inactive) and 5.51% [100 µM] (active).
For `Oc1ccc2ccccc2c1C1NN=C(c2ccccc2)S1` (stereo not given), the growth was 17.2% (inactive).

These data come from PubChem BioAssay (NCI).
